PubChem BioAssay
Activity calls are given as the source filed them.

What was measured:
Albumin (Bos taurus) = Albumin (Bos taurus) (UniProt P02769); test: compounds binding labelled BSA control protein – biochemical, small-molecule microarray, Alexa647 label, 635/667 nm fluorescence, artefact control for SMM control protein annotation, profiling panel (AID 1118); conditions: BSA-A647 binding, fluorescence 635 nm, higher = more signal;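 further: score merges 667 nm emission intensity and signal-to-noise per printed compound spot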
[1] = probe aXIP binding to arrayed compounds – biochemical, NeuroSMM set, 635/667 nm fluorescence, primary screen (AID 1119); conditions: small-molecule microarray, higher = more signal, called active from +8 up or from −8 down;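 further: probe is the protein aXip251-270 applied at 1 µg/mL to compound-printed slides; binding of probe to printed compounds measured as 667 nm fluorescence plus signal to noise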
[2] = probe aNOTCH3 binding on compound microarray – biochemical, small-molecule microarray, 635/667 nm fluorescence, primary screen (AID 1120); conditions: higher = more signal;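 further: probe is a biotin-tagged antibody raised against NOTCH3 rather than NOTCH3 protein; score merges spot fluorescence near 667 nm with spot signal to noise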
[3] = probe aNOTCH2 binding on compound microarray – biochemical, small-molecule microarray, 635/667 nm fluorescence, primary screen (AID 1121); conditions: higher = more signal;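 further: score merges feature fluorescence read at 667 nm with its signal to noise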
[4] = target: Carbonic anhydrase 2 (Homo sapiens) (UniProt P00918); test: compounds binding carbonic anhydrase 2 – biochemical, small-molecule microarray, Alexa647-labelled CAII, profiling panel (AID 1122); conditions: CAII-A647 binding fluorescence, higher = more signal
[5] = COS7 lysate on small-molecule microarray, probe aHis, 635 nm (AID 1123); conditions: COS7 cell lysate, fluorescence, higher = more signal;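 further: z-score combines 667nm fluorescence intensity with signal-to-noise per printed compound spot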
[6] = probe aLAP1 signal on lysate-treated microarray – cell lysate, small-molecule microarray, COS7 lysate, primary screen (AID 1124); conditions: probe aLAP1, fluorescence, higher = more signal;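 further: lysate comes from COS7 cells expressing LAP1 and is applied at 0.3 µg/mL; score merges spot fluorescence near 667 nm with signal-to-noise over triplicate slides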
Sam68 (KHDRBS1) = test: compounds binding KHDRBS1 protein – biochemical, small-molecule microarray, 635 nm fluorescence, primary screen (AID 1125); conditions: higher = more signal;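 further: score merges 667 nm channel intensity with signal to noise over triplicate slides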
[7] = test system: Chordin-like protein 2 (CHRDL2); test: compounds binding chordin-like 2 – biochemical, small-molecule microarray, 635 nm fluorescence, primary screen (AID 1126); conditions: fluorescence 635 nm, higher = more signal;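 further: printed compound slides probed with Chrdl2 protein at 4 µg/mL for 1 h at 4 C; score merges 667 nm emission intensity with signal to noise over three replicate slides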
[8] = target: Concanavalin-A (Canavalia ensiformis) (UniProt P02866); test: compounds binding concanavalin A lectin – biochemical, small-molecule microarray, Alexa647 label, 635 nm, artefact control for SMM control protein annotation, primary screen (AID 1127); conditions: ConA-A647 binding fluorescence, higher = more signal;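 further: z combines 667 nm emission intensity with signal-to-noise across three replicate slides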
Concanavalin-A (Canavalia ensiformis), sequence (P02866 whole entry, looked up): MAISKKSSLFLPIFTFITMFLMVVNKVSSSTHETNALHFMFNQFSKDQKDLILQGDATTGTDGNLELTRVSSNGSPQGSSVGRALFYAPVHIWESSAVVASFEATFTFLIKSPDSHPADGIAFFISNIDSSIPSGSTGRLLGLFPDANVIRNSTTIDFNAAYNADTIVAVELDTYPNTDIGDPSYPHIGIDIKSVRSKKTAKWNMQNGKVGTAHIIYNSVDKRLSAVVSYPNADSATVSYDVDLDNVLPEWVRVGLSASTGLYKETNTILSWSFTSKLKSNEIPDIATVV

Albumin (Bos taurus), sequence (P02769 whole entry, looked up): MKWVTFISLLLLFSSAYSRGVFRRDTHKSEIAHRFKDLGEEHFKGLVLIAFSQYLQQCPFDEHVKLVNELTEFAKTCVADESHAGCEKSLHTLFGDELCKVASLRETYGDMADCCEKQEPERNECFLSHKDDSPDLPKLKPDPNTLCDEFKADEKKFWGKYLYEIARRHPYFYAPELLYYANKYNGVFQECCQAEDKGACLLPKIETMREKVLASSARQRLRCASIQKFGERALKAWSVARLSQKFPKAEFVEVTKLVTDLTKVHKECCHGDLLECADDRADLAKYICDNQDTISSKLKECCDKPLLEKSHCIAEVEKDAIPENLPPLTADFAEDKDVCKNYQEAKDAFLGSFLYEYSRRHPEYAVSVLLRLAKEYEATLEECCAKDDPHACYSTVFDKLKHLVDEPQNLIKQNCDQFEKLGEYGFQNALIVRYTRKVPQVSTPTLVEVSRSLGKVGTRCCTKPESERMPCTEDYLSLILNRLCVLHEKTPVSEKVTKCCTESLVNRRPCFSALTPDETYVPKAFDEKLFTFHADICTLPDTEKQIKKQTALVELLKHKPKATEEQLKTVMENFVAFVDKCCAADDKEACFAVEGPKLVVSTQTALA

SMILES	composite z-score (Albumin (Bos taurus))	composite Z-score [1]	composite z-score [2]	composite z-score [3]	composite z-score [4]	composite z-score [5]	composite z-score [6]	composite z-score (Sam68 (KHDRBS1))	composite z-score [7]	composite z-score [8]
O=C1O[C@H](c2ccccc2)[C@H](c2ccccc2)N2[C@H]1[C@@H](C(=O)Nc1nc3ccccc3s1)[C@]1(C(=O)Nc3ccc(C#CC4=CCCCC4)cc31)[C@H]2c1ccccc1OCCO	0.581	0.329 (inactive)	0.0452	-0.14	0.23	0.834	-0.189	1.3	0.497	1
CCCC[C@@H]1C[C@H]1[C@@H](NC(=O)c1cccs1)c1ccc(Cl)cc1	0.804	2.33 (inactive)	-0.201	-0.0956	-0.346	1.08	-0.0875	-0.858	-1.66	-0.782
COC(=O)C1=C(C)N(Cc2ccccc2)c2c(C(=O)OC)c(C(=O)OC)c(C(=O)OC)c(=O)n2[C@@H]1c1ccccc1	0.8	0.242 (inactive)	0.116	-0.0158	0.0478	0.247	0.763	0.383	-0.0328	0.641
C[C@@H]1C=CCC(=O)OC[C@H]2O[C@@H](C=C[C@@H]2O)[C@H](C)C=CCC(=O)OC[C@H]2O[C@H]1C=C[C@@H]2O	-0.581	1.21 (inactive)	0.716	-0.0318	-0.227	-0.268	-0.725	0.65	1.58	-0.343
CO[C@H]1COC(=O)[C@@H](OCc2ccccc2)C=C[C@H](C)[C@@H](OC)COC(=O)[C@H](OCc2ccccc2)C=C[C@@H]1C	-0.695	-0.738 (inactive)	-0.0682	-0.179	-0.516	-0.838	-0.885	-0.693	-0.51	-0.218
O=C1O[C@@H](c2ccccc2)[C@@H](c2ccccc2)N2[C@@H](c3ccc(OCCO)cc3)[C@]3(C(=O)Nc4ccc(C#CCCO)cc43)[C@@H](C(=O)N3CCN(c4ncccn4)CC3)[C@H]12	0.536	0.337 (inactive)	0.143	-0.0684	0.485	1.87	0.188	1.32	0.168	1.17
COCCCNC(=O)[C@@]1(c2ccc([N+](=O)[O-])cc2)CC(=O)N(C2CCCCC2)[C@@H]1c1ccc(CO)cc1	0.502	-0.0867 (inactive)	-0.391	-0.272	0.672	2.28	1.63	0.0163	-0.264	-0.194
COCCOC(=O)N1C(=O)[C@@]2(c3cc(C#CC4=CCCCC4)ccc31)[C@H](C(=O)NC[C@H](O)c1ccccc1)[C@H]1C(=O)O[C@H](c3ccccc3)[C@H](c3ccccc3)N1[C@@H]2c1ccc(OCCO)cc1	0.723	-0.0384 (inactive)	0.0739	-0.0986	0.224	1.9	-0.0647	1.3	0.629	1.12
C=C(COC)/C(=C/C[C@H](OC(C)=O)c1ccc(OCCO)cc1)c1cnc2ccccc2c1	0.0916	-0.0473 (inactive)	0.196	-0.108	0.797	0.193	-0.0578	1.27	1.24	1.05
O=C(CS)NCCCCCNC(=O)[C@H]1C[C@H]2C(=O)N[C@@H](Cc3ccccc3)C(=O)N2[C@H]1c1ccc(O)cc1	0.237	-0.65 (inactive)	0.114	-0.0598	0.436	0.704	0.393	1.32	0.905	1.17
Cc1ccc([C@@H]2CC=C(C(=O)O)[C@H](c3ccccc3)N2S(=O)(=O)c2ccc(C)cc2)cc1	1.02	1.1 (inactive)	0.254	0.0344	0.546	2.36	0.581	1.31	-2.11	1.22
C=CCN(C(=O)C1N(c2ccc(CCO)cc2)C(=O)C2C(C(=O)O)C3C=CC21O3)C(C)(C)C (stereo not given)	-1.21	-0.12 (inactive)	-0.549	-0.171	0.971	1.42	-0.262	-1.24	-4.23	-3.08
C[N+](C)(C)CCCCNC(=O)[C@@H]1C[C@@H]2C(=O)N3CCC[C@H]3C(=O)N2[C@@H]1c1cccc(OCCO)c1	-0.486	2.6 (inactive)	-0.199	-0.153	0.678	0.538	0.248	1.04	1.04	0.909
CCN1C(C)=C(C(=O)OC)[C@@H](c2ccccc2)N2C(=O)[C@](O)(C(=O)OC)[C@@H](c3ccccc3)C(C(C)=O)=C12	-0.647	0.319 (inactive)	0.641	-0.0483	0.916	-0.0995	-0.141	-0.0684	0.708	-1.15
O=C1C[C@@](C(=O)NCCN2CCOCC2)(c2ccc([N+](=O)[O-])cc2)[C@@H](c2ccc(CO)cc2)N1C1CCCCC1	-0.218	-0.346 (inactive)	0.0597	0.188	0.656	1.79	0.596	1.17	0.395	1.06
CC1CC/C=C\[C@H]2OC34C=CCN(Cn5nnc6ccccc65)C(=O)[C@H]3N(C(C)CO)C(=O)[C@@H]4C2C(=O)O1 (stereo not given in full)	-0.178	-0.105 (inactive)	-0.1	-0.189	0.797	-0.0502	0.0114	-0.579	-0.764	-0.309
COc1ccc(CCN2C(=O)[C@@]3(c4ccc([N+](=O)[O-])cc4)CC(=O)N(CC45CC6CC(CC(C6)C4)C5)[C@@H]3c3ccc(CO)cc32)cc1	-0.181	0.653 (inactive)	0.323	0.0437	0.446	1.38	-0.415	0.644	0.569	0.402

SMILES	composite z-score (Albumin (Bos taurus))	composite Z-score [1]	composite z-score [2]	composite z-score [3]	composite z-score [4]	composite z-score [5]	composite z-score [6]	composite z-score (Sam68 (KHDRBS1))	composite z-score [7]	composite z-score [8]
COc1ccc([Si](C)(C)[C@@H]2[C@@H](CCO)O[C@]3(C(=O)N(Cc4ccccc4)c4ccccc43)[C@H]2C)cc1	0.152	0.158 (inactive)	-0.113	-0.125	-0.0193	0.141	0.0521	0.555	-0.0822	0.421
C[C@H]1NC(=O)[C@@H](C)NC(=O)[C@@]23C(=O)N[C@@H](Cc4ccccc4)C2[C@H](C)[C@@]2(C)O[C@H]2C3/C=C/C/C=C\CNC1=O (stereo not given in full)	-0.631	0.0894 (inactive)	-0.195	-0.126	0.502	-0.482	-0.599	-0.344	0.274	-0.888
COCCOC(=O)N1C(=O)[C@@]2(c3cc(C#CC4=CCCCC4)ccc31)[C@H](C(=O)NC[C@H](O)c1ccccc1)[C@H]1C(=O)O[C@H](c3ccccc3)[C@H](c3ccccc3)N1[C@@H]2c1ccccc1OCCO	0.648	0.155 (inactive)	0.315	-0.0311	0.358	1.11	0.474	1.3	0.239	1.09
C=CCc1cccc([C@H]2N[C@H](C(=O)O)CC[C@@H]2C)c1	-0.595	-0.149 (inactive)	-0.122	-0.157	0.0666	-0.31	-0.27	0.538	0.843	0.0607
COC(=O)C[C@H]1O[C@]2(C(=O)N(C)c3ccccc32)[C@@H](C)[C@@H]1[Si](C)(C)c1ccc(OC)cc1	0.163	-0.211 (inactive)	0.0185	-0.135	0.158	0.342	0.494	0.567	0.291	0.598
C=C(CCCC)C(=O)CC[C@@H](OC(C)=O)c1ccccc1OCCO	-0.993	2.25 (inactive)	-0.13	-0.117	0.638	-0.429	1.23	-0.665	-0.646	-1.43
NC(=O)[C@H]1[C@@H]2C(=O)O[C@@H](c3ccccc3)[C@@H](c3ccccc3)N2[C@@H](c2ccc(O)cc2)[C@]12C(=O)Nc1ccc(C#CCCO)cc12	0.0103	0.049 (inactive)	-0.125	-0.0645	0.72	-0.119	0.0482	-1.09	-0.92	-1.78
O=C1O[C@@H](c2ccccc2)[C@@H](c2ccccc2)N2[C@@H](c3ccccc3OCCO)[C@]3(C(=O)Nc4ccc(C#CC5=CCCCC5)cc43)[C@@H](C(=O)O)[C@H]12	0.664	-0.114 (inactive)	0.0563	-0.0391	0.549	1.67	0.659	1.33	-0.241	1.08
CC(C)(C)OC(=O)CC[C@]1(C(=O)N2CCCCC2)N=C(c2ccc(OCCCO)cc2)O[C@H]1c1ccccc1	0.806	-0.0084 (inactive)	0.261	-0.127	0.741	2.94	0.708	1.28	0.261	1.13
O=C1c2ccccc2[C@@]2(Cc3ccccc3N(CC(F)(F)F)C2=O)[C@H](c2ccc(CO)cc2)N1C1CCCCC1	-0.976	-0.336 (inactive)	0.157	-0.122	0.807	0.31	0.48	0.588	0.759	0.709
COc1ccc([C@H]2C[C@H]3C(Br)=C[C@]2(OC)C(=O)[C@]32CO2)cc1	0.504	-0.145 (inactive)	-0.0918	-0.161	0.545	-0.332	0.542	-0.72	0.388	0.0428
CO[C@H]1COC(=O)[C@@H](C)NC(=O)CC=C[C@@H](C)[C@H](OC)COC(=O)CC=C[C@@H]1C	-0.731	1.16 (inactive)	-0.0679	-0.201	-0.576	-0.724	-0.517	0.32	1.46	-1.28
CC(=O)NCCCC[C@@H]1NC(=O)[C@@H]2C[C@H](C(=O)NCCCCCNC(=O)CS)[C@H](c3ccc(O)cc3)N2C1=O	-0.0591	1.43 (inactive)	-0.282	-0.203	0.497	0.534	-0.377	-0.0077	-0.13	-0.579
CCN1C(C)=C(C(=O)OC)[C@@H](c2ccccc2)N2C(=O)[C@@]3(C(=O)OC)O[C@@]12[C@@H]1C(=O)CCC[C@@H]13	-0.439	-0.166 (inactive)	-0.0345	-0.195	0.558	-0.503	-0.227	0.475	1.46	-0.92
C=CC[C@]1(C(N)=O)N=C(c2ccc(OCCCO)cc2)O[C@H]1c1ccccc1CN=[N+]=[N-]	1.05	0.221 (inactive)	-0.0502	-0.0785	0.856	2.69	0.623	1.11	-0.63	0.885
CCCC=C(CCC)[C@@H](NS(=O)(=O)c1ccc(C(F)(F)F)cc1)c1ccc(-c2ccccc2)cc1	0.822	-0.118 (inactive)	0.305	-0.0467	0.279	2.24	0.348	1.21	-0.386	0.882
